The supplement of paper PMC10849652
Of roughly 7,900 targets only a part is listed; those with a hit were picked by preference. About 0.6% of all pairs of compound and target were hits.

Assays:
Test in all cases: log2 fold change, soluble protein after heating vs DMSO (PISA); higher = thermal stabilisation; K562 cells, 10 uM, 30 min; active = over 0.2 and 3.5 SD of the protein, either way, in both replicates (recomputed)
[1] = compound: C#Cc1cccc(Nc2ncnc3cc(OCCOC)c(OCCOC)cc23)c1 [erlotinib]
Procedure, shortened: (§1)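 K562 cells at 2×10^6 cells/mL were treated for 30 min with 10 μM compound, and aliquots were heated for 3 min over 48°C-58°C before pooling. Extraction used PBS with 0.5% NP-40 at 4°C, and soluble protein was the supernatant after 21,000xg for 90 min, measured by TMTpro 16plex LC-MS/MS with channel sums equalised. Thermal stability values, relative to control samples and from duplicates, are log2 fold changes.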

[2] = compound: C/C(=N\NC(=O)C1=CC(=CC=C1)S(=O)(=O)N2CCOCC2)/C3=C(C=CC(=C3)Cl)O
Procedure, shortened: as §1

[3] = compound: C1=CC(=CC=C1C2=NC3=C(N2)C=C(C=C3)C(=O)N)OC4=CC=C(C=C4)Cl
Procedure, shortened: as §1

[4] = compound: C1=CC2=C(C=CC(=C2)/C=C\3/C(=O)NC(=NCC4=CC=CS4)S3)N=C1
Procedure, shortened: as §1

[5] = compound: C1=CC2=NC=CN=C2C=C1/C=C/3\C(=O)NC(=O)S3
Procedure, shortened: as §1

[6] = compound: C1=CC=C(C=C1)C2=NC(=C(N2)C3=CC=NC=C3)C4=CC(=C(C=C4)Cl)O
Procedure, shortened: as §1

[7] = compound: C1=CC=C2C(=C1)C3=NNC4=CC=CC(=C43)C2=O
Procedure, shortened: as §1

[8] = compound: C1CCN(C1)C(=O)NC2=CC=CC(=C2)NC3=NC=C(C(=N3)NCCC4=CN=CN4)Br
Procedure, shortened: as §1

[9] = compound: C1CN(CCC1(CC2=CC=C(C=C2)Cl)N)C3=NC=NC4=C3C=CN4
Procedure, shortened: as §1

[10] = compound: C1COCCN1CCN2C3=CC=CC=C3N=C2NC(=O)C4=CC(=CC=C4)[N+](=O)[O-] [IRAK-1-4 Inhibitor I]
Procedure, shortened: as §1

[11] = compound: C=CC(=O)N1CCC[C@@H](n2nc(-c3ccc(Oc4ccccc4)cc3)c3c(N)ncnc32)C1 [ibrutinib]
Procedure, shortened: as §1

[12] = compound: CC(=O)c1cnc2ccc(-c3cc(Cl)c(O)c(Cl)c3)nc2c1N[C@H]1CC[C@H](CN(C)C)CC1
Procedure, shortened: as §1

[13] = compound: CC(C)(C)Cn1c(N)nc2ccc(-c3[nH]c(C(C)(C)C)nc3-c3ccc(F)cc3)nc21 [ralimetinib]
Procedure, shortened: as §1

[14] = compound: CC(C)C1=C2N=C(C=C(N2N=C1)NCC3=CC=CC=C3)NCCCCCCN
Procedure, shortened: as §1

[15] = compound: CC(C)C[C@@H](C=O)NC(=O)[C@H](CC(C)C)NC(=O)[C@H](CC(C)C)NC(=O)OCc1ccccc1
Procedure, shortened: as §1

[16] = compound: CC(C)N(C[C@H]1O[C@@H](n2cnc3c(N)ncnc32)[C@H](O)[C@@H]1O)[C@H]1C[C@@H](CCc2nc3cc(C(C)(C)C)ccc3[nH]2)C1 [pinometostat]
Procedure, shortened: as §1

[17] = compound: CC1=C(C(CC(=O)N1)C2=CC=C(C=C2)C(F)(F)F)C(=O)NC3=C(C=C4C(=C3)C=NN4)F
Procedure, shortened: as §1

[18] = compound: CC1=C(C2=C(C=C1)C(=O)C3=CC=CC=C3N2CCCN)C
Procedure, shortened: as §1

[19] = compound: C1=CC(=C(C=C1Cl)C2=NC3=NC=CN=C3C(=N2)NC4=CC=NC=C4)F
Procedure, shortened: as §1

[20] = compound: CC(C)(O)CC(=O)NCCn1ccc2ncnc(Nc3ccc(Oc4cccc(C(F)(F)F)c4)c(Cl)c3)c21
Procedure, shortened: as §1

Measured: log2 fold change

APOH (UniProt P02749)
inactive: [1] -0.214 | [2] -0.028 | [3] 0.051 | [4] -0.026 | [5] 0.069 | [6] -0.1 | [7] -0.092 | [8] 0.188 | [9] 0.09 | [10] 0.13 | [11] 0.155 | [12] 0.211 | [13] -0.131 | [14] -0.067 | [15] 0.119 | [16] -0.117 | [17] 0.419 | [18] -0.126

BRAF, A0A2R8Y8E0
active: [6] -0.987
inactive: [1] 0.073 | [2] 0.15 | [3] 0.083 | [4] -0.248 | [7] -0.047 | [8] -0.235 | [9] -0.26 | [10] 0.055 | [12] 0.156 | [13] 0.059 | [14] -0.188 | [15] 0.067 | [16] -0.04 | [17] 0.149 | [18] 0.078

AKNA (UniProt Q7Z591)
UniProt Q7Z591, sequence (Q7Z591 whole entry, looked up): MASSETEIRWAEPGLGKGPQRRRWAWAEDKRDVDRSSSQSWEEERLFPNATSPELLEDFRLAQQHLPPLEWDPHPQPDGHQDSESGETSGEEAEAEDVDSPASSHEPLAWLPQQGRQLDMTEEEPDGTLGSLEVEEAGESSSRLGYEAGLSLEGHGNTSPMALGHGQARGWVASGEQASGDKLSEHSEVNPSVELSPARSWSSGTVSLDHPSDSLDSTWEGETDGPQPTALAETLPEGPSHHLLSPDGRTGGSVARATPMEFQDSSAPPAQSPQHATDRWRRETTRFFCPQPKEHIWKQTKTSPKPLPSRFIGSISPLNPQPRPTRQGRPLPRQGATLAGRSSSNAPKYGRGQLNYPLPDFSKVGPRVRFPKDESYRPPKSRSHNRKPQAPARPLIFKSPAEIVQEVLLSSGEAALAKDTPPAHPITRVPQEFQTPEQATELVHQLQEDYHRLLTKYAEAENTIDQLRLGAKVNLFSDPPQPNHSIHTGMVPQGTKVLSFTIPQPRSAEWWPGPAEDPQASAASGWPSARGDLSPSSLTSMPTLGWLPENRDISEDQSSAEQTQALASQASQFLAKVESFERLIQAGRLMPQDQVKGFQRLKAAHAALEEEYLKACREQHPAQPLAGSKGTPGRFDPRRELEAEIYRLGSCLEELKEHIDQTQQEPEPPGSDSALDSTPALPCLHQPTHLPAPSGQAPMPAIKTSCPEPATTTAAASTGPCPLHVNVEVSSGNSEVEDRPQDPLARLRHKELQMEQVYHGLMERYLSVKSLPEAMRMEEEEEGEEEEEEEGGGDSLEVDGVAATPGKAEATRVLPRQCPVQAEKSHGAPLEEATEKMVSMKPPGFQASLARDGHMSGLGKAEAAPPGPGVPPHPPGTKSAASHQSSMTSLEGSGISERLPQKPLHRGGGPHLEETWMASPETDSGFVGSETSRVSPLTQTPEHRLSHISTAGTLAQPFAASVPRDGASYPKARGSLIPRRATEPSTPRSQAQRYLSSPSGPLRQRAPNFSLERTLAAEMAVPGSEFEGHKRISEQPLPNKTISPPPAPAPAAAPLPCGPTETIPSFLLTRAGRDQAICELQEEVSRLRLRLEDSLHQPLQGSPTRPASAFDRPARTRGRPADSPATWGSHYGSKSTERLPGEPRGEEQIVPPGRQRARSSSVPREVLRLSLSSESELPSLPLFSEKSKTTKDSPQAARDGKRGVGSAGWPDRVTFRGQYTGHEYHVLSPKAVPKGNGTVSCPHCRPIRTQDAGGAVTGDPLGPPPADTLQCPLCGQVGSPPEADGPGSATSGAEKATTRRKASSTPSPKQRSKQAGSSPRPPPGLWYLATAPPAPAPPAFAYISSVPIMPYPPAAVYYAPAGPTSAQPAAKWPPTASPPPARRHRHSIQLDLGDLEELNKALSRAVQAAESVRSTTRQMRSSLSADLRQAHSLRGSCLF
inactive: [1] -0.147 | [3] 0.195
active: [14] -0.659

BDH2 (UniProt Q9BUT1)
inactive: [1] -0.003 | [2] 0.204 | [3] 0.184 | [4] -0.031 | [5] -0.005 | [6] 0.085 | [7] 0.103 | [10] -0.009 | [11] 0.041 | [12] -0.073 | [13] -0.059 | [14] 0.183 | [15] 0.001 | [16] 0.004

ADPRH (UniProt P54922)
UniProt P54922, sequence (P54922 whole entry, looked up): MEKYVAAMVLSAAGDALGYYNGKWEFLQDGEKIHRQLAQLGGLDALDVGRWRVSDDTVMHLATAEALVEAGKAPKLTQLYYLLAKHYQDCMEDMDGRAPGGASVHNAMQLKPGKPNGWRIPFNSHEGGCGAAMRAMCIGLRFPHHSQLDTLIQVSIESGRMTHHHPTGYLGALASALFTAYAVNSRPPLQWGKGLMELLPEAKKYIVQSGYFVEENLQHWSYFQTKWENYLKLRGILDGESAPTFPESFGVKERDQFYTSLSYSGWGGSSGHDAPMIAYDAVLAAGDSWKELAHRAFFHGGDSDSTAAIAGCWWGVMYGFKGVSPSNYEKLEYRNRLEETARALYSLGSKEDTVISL
inactive: [1] -0.021 | [19] -0.047 | [3] -0.047 | [5] 0.008 | [6] -0.011 | [8] 0.141 | [9] -0.065 | [10] 0.056 | [11] 0.001 | [13] -0.003 | [20] -0.084 | [14] 0.107 | [15] -0.033 | [16] 0.021 | [17] -0.032 | [18] 0.037

ATXN3 isoform 1 (UniProt P54252)
UniProt P54252, sequence (P54252 whole entry, looked up): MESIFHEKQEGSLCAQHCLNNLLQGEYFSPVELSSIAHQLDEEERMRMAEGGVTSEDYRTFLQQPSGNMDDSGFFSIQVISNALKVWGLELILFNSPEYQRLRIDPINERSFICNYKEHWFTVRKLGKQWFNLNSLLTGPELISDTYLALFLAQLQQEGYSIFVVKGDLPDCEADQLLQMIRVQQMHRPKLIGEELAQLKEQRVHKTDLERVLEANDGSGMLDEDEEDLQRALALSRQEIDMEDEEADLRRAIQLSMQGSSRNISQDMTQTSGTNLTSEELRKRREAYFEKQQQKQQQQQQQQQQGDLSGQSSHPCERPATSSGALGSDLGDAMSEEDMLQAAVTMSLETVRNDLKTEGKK
inactive: [1] 0.082 | [2] 0.107 | [3] 0.038 | [4] -0.042 | [5] 0.082 | [6] -0.038 | [7] -0.115 | [8] -0.073 | [9] -0.002 | [10] -0.031 | [11] 0.028 | [12] 0.065 | [13] 0.018 | [14] -0.314 | [15] 0.234 | [16] 0.021 | [17] 0.018 | [18] 0.016

BRD3 (UniProt Q15059)
UniProt Q15059, sequence (Q15059 whole entry, looked up): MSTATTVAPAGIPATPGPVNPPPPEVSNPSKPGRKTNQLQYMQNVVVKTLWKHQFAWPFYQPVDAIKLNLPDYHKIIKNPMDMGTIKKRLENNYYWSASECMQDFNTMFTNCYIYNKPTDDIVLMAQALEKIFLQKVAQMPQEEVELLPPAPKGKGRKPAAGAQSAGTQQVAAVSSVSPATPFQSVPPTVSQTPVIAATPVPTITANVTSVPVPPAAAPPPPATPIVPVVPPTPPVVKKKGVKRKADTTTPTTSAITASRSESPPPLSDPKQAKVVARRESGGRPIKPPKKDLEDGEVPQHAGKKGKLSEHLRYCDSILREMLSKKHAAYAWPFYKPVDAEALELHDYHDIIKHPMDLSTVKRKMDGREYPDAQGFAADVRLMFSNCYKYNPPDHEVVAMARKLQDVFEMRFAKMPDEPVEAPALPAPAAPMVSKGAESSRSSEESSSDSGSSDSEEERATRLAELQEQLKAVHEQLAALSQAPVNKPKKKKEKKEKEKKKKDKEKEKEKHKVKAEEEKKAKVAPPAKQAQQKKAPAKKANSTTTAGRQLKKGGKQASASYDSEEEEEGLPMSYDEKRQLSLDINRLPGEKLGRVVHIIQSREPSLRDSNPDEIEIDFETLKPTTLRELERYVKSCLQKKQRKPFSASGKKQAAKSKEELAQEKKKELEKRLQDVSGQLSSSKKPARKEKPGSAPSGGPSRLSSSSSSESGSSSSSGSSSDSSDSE
inactive: [1] -0.282 | [2] -0.072 | [3] 0.061 | [4] -0.021 | [5] 0.071 | [6] 0.128 | [7] 0.059 | [8] -0.163 | [9] -0.024 | [10] 0.163 | [11] 0.037 | [12] -0.032 | [13] -0.136 | [14] 0.152 | [15] -0.065 | [16] 0.143 | [17] 0.026 | [18] 0.162

ATP6V0A1 (UniProt Q93050)
inactive: [5] 0.187 | [11] 0.047

ACTR3B (UniProt Q9P1U1)
inactive: [1] -0.033 | [3] 0.073 | [6] -0.078 | [8] -0.012 | [9] 0.145 | [10] -0.04 | [13] -0.071 | [14] 0.181 | [15] 0.056 | [16] -0.081 | [17] -0.015 | [18] -0.016

AZI2 (UniProt Q9H6S1)
inactive: [1] -0.039 | [3] -0.211 | [5] 0.009 | [6] -0.012 | [8] -0.025 | [9] 0.04 | [11] 0.046 | [13] -0.241 | [14] -0.126 | [15] -0.09 | [17] -0.018 | [18] 0.022

ACSL6 isoform 1 (UniProt Q9UKU0)
inactive: [1] -0.066 | [19] 0.02 | [3] 0.025 | [5] -0.083 | [6] -0.061 | [8] -0.03 | [9] 0.04 | [11] 0.043 | [13] -0.001 | [20] 0.222 | [14] -0.21 | [15] 0.027 | [17] -0.109 | [18] 0.012

AARSD1 (UniProt Q9BTE6)
inactive: [1] 0.131 | [2] -0.415 | [3] 0.054 | [4] -0.063 | [5] -0.117 | [7] 0.197 | [10] 0.264 | [11] 0.135 | [12] 0.107 | [14] -0.13 | [16] 0.041 | [17] -0.045

ARFIP1 isoform 2 (UniProt P53367)
inactive: [1] 0.106 | [19] -0.064 | [3] -0.051 | [5] -0.06 | [10] -0.051 | [11] -0.055 | [20] -0.186 | [14] -0.048 | [16] 0.043 | [17] 0.029

ALDH2 isoform 2 (UniProt P05091)
UniProt P05091, sequence (P05091 whole entry, looked up): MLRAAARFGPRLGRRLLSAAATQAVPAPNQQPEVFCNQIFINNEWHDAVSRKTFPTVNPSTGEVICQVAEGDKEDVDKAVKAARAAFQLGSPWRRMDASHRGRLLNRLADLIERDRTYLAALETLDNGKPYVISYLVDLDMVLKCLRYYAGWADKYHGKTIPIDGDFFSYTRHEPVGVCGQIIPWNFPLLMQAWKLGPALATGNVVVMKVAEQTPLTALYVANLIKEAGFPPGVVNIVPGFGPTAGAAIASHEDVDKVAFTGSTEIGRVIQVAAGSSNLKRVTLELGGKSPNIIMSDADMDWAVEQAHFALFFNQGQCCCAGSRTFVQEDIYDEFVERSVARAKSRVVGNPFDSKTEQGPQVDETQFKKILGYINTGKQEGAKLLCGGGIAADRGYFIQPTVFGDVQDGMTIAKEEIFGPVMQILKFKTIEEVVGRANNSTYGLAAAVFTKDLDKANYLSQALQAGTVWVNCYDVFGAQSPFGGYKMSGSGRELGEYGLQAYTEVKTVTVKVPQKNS
inactive: [2] -0.197 | [19] -0.106 | [4] 0.6 | [5] 0.07 | [6] -0.263 | [7] 0.131 | [8] 0.208 | [9] 0.032 | [11] -0.1 | [12] -0.133 | [13] -0.18 | [20] 0.029 | [15] 0.063 | [18] 0.087

ADD3 isoform 2 (UniProt Q9UEY8)
inactive: [2] 0.171 | [19] -0.049 | [4] 0.057 | [6] 0.009 | [7] 0.047 | [8] -0.016 | [9] 0.034 | [10] 0.008 | [12] -0.433 | [13] -0.015 | [20] 0.005 | [15] 0.009 | [16] 0.108 | [18] -0.063

ARRDC1 (UniProt Q8N5I2)
UniProt Q8N5I2, sequence (Q8N5I2 whole entry, looked up): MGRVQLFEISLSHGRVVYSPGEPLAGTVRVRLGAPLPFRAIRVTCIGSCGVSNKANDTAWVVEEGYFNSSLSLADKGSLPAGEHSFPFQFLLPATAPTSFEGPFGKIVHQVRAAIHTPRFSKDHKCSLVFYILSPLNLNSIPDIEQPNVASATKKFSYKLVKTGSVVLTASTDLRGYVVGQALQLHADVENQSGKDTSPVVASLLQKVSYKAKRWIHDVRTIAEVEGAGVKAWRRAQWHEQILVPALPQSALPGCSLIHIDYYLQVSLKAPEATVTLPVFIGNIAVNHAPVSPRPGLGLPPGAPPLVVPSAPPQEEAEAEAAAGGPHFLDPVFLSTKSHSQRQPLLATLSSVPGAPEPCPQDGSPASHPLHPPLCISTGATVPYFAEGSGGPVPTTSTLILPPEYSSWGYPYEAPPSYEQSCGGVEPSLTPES
inactive: [1] -0.079 | [19] -0.075 | [3] 0.038 | [5] -0.05 | [6] 0.042 | [8] -0.03 | [9] -0.066 | [11] 0.062 | [13] 0.076 | [20] 0.102 | [14] -0.07 | [15] 0.094 | [17] -0.075 | [18] 0.045

ATXN7L3 isoform 2 (UniProt Q14CW9)
UniProt Q14CW9, sequence (Q14CW9 whole entry, looked up): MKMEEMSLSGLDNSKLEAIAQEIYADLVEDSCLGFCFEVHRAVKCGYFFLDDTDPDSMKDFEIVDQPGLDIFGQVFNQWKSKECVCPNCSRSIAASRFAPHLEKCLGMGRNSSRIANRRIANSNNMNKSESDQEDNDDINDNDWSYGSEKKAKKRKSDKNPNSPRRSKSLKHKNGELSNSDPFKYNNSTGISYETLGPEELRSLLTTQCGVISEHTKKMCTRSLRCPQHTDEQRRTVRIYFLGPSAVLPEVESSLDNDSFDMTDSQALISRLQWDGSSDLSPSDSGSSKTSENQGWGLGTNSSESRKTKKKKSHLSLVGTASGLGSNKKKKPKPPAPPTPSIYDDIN
inactive: [1] 0.069 | [2] -0.31 | [3] 0.071 | [4] 0.025 | [5] 0.159 | [6] -0.122 | [7] -0.037 | [10] 0.114 | [11] 0.147 | [12] 0.027 | [13] 0.036 | [14] 0.066 | [15] -0.053 | [16] 0.093 | [17] 0.018

ANK2 (UniProt Q01484)
inactive: [1] -0.089 | [2] -0.173 | [3] -0.028 | [4] 0.325 | [5] -0.059 | [6] 0.011 | [7] -0.031 | [8] -0.126 | [9] -0.131 | [10] -0.069 | [11] -0.024 | [12] -0.058 | [13] -0.029 | [14] -0.178 | [15] 0.08 | [16] 0.062 | [17] 0.071
active: [18] 0.423

BAP18 isoform 3 (UniProt Q8IXM2)
UniProt Q8IXM2, sequence (Q8IXM2 whole entry, looked up): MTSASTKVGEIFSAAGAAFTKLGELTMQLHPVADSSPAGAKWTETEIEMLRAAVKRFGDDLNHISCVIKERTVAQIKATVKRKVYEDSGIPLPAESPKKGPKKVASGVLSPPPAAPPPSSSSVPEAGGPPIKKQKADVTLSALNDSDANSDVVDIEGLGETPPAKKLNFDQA
inactive: [1] 0.02 | [3] -0.146 | [8] -0.039 | [9] -0.015 | [14] 0.074 | [18] -0.183

ABITRAM (UniProt Q9NX38)
inactive: [2] 0.084 | [19] 0.029 | [4] 0.018 | [5] 0.023 | [6] -0.05 | [7] 0.034 | [8] -0.037 | [9] 0.018 | [10] 0.041 | [11] 0.005 | [12] -0.073 | [13] -0.088 | [20] -0.008 | [15] 0.016 | [16] -0.025 | [17] 0.049 | [18] 0.001

AP2M1 (UniProt C9JTK4)
inactive: [2] -0.114 | [19] 0.036 | [4] 0.322 | [5] 0.172 | [7] -0.12 | [8] 0.084 | [9] -0.065 | [10] 0.056 | [11] -0.044 | [12] 0.049 | [20] 0.005 | [16] 0.03 | [17] 0.085 | [18] 0.001

ARL4A (UniProt P40617)
inactive: [2] 0.009 | [4] 0.35 | [5] -0.053 | [7] 0.047 | [11] 0.143 | [12] -0.295

ANGEL1 (UniProt Q9UNK9)
UniProt Q9UNK9, sequence (Q9UNK9 whole entry, looked up): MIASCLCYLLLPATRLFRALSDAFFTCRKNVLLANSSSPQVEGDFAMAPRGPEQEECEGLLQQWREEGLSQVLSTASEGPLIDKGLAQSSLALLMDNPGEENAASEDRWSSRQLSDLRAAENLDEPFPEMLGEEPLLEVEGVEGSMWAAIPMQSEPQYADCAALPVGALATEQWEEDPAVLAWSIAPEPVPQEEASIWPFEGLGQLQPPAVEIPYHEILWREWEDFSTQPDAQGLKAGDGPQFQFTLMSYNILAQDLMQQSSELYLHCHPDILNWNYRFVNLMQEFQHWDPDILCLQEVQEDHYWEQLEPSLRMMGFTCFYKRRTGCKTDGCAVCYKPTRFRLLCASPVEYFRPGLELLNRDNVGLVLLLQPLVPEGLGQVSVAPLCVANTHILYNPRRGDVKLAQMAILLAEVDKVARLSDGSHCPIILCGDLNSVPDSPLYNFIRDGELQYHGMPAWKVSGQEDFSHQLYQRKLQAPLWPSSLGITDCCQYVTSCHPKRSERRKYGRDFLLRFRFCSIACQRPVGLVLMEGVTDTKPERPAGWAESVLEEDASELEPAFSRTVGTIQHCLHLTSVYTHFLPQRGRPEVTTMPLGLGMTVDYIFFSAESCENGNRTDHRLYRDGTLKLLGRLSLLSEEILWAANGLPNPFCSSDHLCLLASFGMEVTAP
inactive: [5] 0.161 | [6] -0.107 | [8] -0.149 | [9] 0.092 | [10] -0.042 | [11] 0.062 | [13] 0.332 | [15] 0.207 | [16] -0.019 | [18] 0.074
